{"source": "PubChem BioAssay AID504467", "about": "(National Center for Advancing Translational Sciences (NCATS), 2011)", "note": "Among all 330,000 compounds or so, about 7,700 (2.3%) were called active. Where a call stands in place of a potency, no number is given. About 26% were inconclusive and are not listed. The sample holds actives, similar compounds and a random draw of the others, so the mix is not that of the screen. Calls follow the shape of the dose curve; as a rule, active = well fitted inhibition curve with a large enough effect; inconclusive = small, poorly fitted or top-dose-only effect, or effect the other way; inactive = flat fitted curve, though single readings scatter. Potency is read from the fitted curve at half-maximal effect."}
{"test": "qHTS screen for small molecules that inhibit ELG1-dependent DNA repair in human embryonic kidney (HEK293T) cells expressing luciferase-tagged ELG1; also: nearly all actives have a fitted effect of over 55% in size", "conditions": "HEK293T ELG1-luciferase reporter, luminescence, 16 h, DNA damage induced by 5-fluorouridine; series mostly up to 46.1 µM", "in_short": "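Cells (2,000 per well) received 5-fluorouridine plus test compound or DMSO and were incubated 16 hr at 37 °C, 5% CO2. Luciferase activity was read by luminescence 30 min after ONE-Glo addition; signal suppression marked inhibition of damage-induced ELG1 function.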"}
{"smiles": "COc1ccc(NS(=O)(=O)c2ccc(N3CCOCC3)c(NC(=O)c3ccccc3Br)c2)cc1", "Potency": "inactive"}
{"smiles": "O=C1C(=O)N(CCN2CCOCC2)C(c2cccc(Cl)c2)/C1=C(/O)c1ccc2c(c1)OCO2", "note": "(stereo unspecified)", "Potency": "inactive"}
{"smiles": "CN(CC(=O)NCCc1ccc(S(N)(=O)=O)cc1)CC(=O)Nc1ccc(F)c(F)c1F", "Potency": "inactive"}
{"smiles": "Cc1cccc(OCCCC(=O)Nc2ccc(S(=O)(=O)N3CCCC3)cc2)c1", "Potency": "18.4 µM (active)"}
{"smiles": "COc1ccc(CNc2ncnc3ccccc23)cc1", "Potency": "2.59 µM (active)"}
{"smiles": "COc1ccc2c(CN3CCN(S(=O)(=O)c4cccs4)CC3)cc(=O)oc2c1", "Potency": "23.1 µM (active)"}
{"smiles": "C/C(Cl)=C\\Cn1c(Nc2cccc(C)c2)nc2c1c(=O)n(C)c(=O)n2C", "Potency": "9.2 µM (active)"}
{"smiles": "CCOC(=O)c1sc(NC(=O)CSc2nc3c(c(=O)n2-c2ccccc2)SCC3)c(C(=O)OCC)c1C", "Potency": "inactive"}
{"smiles": "C=CC[C@@H](CC(=O)NCCO)C(=O)N[C@H](C)COC(=O)[C@@H](CC=C)CC(=O)OC(C)(C)C", "Potency": "inactive"}
{"smiles": "Cc1nc(/N=C(\\N)NC(=O)NC2CCCCC2)nc2ccccc12", "Potency": "9.2 µM (active)"}
{"smiles": "CC1C(=O)C(C)C(c2ccc(O)cc2)NC1c1ccc(O)cc1", "note": "(stereo unspecified)", "Potency": "inactive"}
{"smiles": "NS(=O)(=O)c1ccc(CCNC(=O)CNC(=O)Cc2ccccc2)cc1", "Potency": "inactive"}
{"smiles": "c1csc(CN2CCN(Cc3cccs3)C2c2cccs2)c1", "Potency": "inactive"}
{"smiles": "C=C(C)COc1ccc(-c2ncncc2-c2ccc(OC)cc2)c(O)c1", "Potency": "16.4 µM (active)"}
{"smiles": "Cn1c(-c2sc3cc(C(F)(F)F)cnc3c2-c2ccccc2)n[nH]c1=S", "Potency": "inactive"}
{"smiles": "CCc1ccc2nc(N(CCCN(C)C)C(=O)c3ccc4c(c3)OCCO4)sc2c1", "Potency": "inactive"}
{"smiles": "Nc1ncnc2c1ncn2[C@@H]1O[C@H](CNCc2cccn2-c2nccs2)[C@@H](O)[C@H]1O", "Potency": "inactive"}
{"smiles": "COc1ccc(CC(=O)NC2CCSc3ccccc32)cc1OC", "note": "(stereo unspecified)", "Potency": "inactive"}
{"smiles": "Cc1cc(C)c2nc(N(CCN(C)C)C(=O)/C=C/c3cccs3)sc2c1", "Potency": "inactive"}
{"smiles": "Nc1ncnc2c1ncn2[C@@H]1O[C@H](CNS(=O)(=O)c2ccc(-c3ccno3)s2)[C@@H](O)[C@H]1O", "Potency": "inactive"}
{"smiles": "N#Cc1c(-c2ccccc2)nc(SCc2ccc([N+](=O)[O-])cc2)[nH]c1=O", "Potency": "inactive"}
{"smiles": "COc1cc(C(=O)NCc2nnc(SCC(=O)c3ccc(Cl)cc3)o2)cc(OC)c1OC", "Potency": "inactive"}
{"smiles": "COc1cc(C(=O)OC(C)C(=O)NCC2CCCCC2)cc(NC(=O)c2ccco2)c1OC", "note": "(stereo unspecified)", "Potency": "11.6 µM (active)"}
{"smiles": "CCOc1ccccc1NC(=O)CCS(=O)(=O)c1cccc2nsnc12", "Potency": "inactive"}
{"smiles": "Cc1noc(/C=C/N(C)C)c1S(=O)(=O)N1CCCC(C(=O)NCc2ccco2)C1", "note": "(stereo unspecified)", "Potency": "inactive"}
{"smiles": "O=C(NCCc1c[nH]c2ccccc12)C1CCN(Cc2ccc(Br)cc2)CC1", "Potency": "inactive"}
{"smiles": "CSc1ncccc1C(=O)NCC(c1ccco1)N1CCCCC1", "note": "(stereo unspecified)", "Potency": "inactive"}
{"smiles": "COc1ccc(-c2cc(C(=O)NCc3ccco3)no2)cc1OC", "Potency": "inactive"}
{"smiles": "Cc1cccc(NC(=O)c2nnn(-c3cccc(C(F)(F)F)c3)c2N)c1", "Potency": "inactive"}
{"smiles": "COc1ccc(C(C)=O)cc1COc1ccc(Cl)c(C)c1", "Potency": "inactive"}
{"smiles": "COc1ccc(CCNC(=O)CSCc2ccc(Br)cc2)cc1OC", "Potency": "inactive"}
{"smiles": "CCOC(=O)c1[nH]c2ccc(OC)cc2c1NC(=O)N1CCOCC1", "Potency": "inactive"}
{"smiles": "Fc1ccc2[nH]c3c(N4CCN(Cc5ccc6c(c5)OCO6)CC4)ncnc3c2c1", "Potency": "13 µM (active)"}
{"smiles": "C=CCC[C@@H](Cc1ccc(F)cc1)C(=O)OC[C@H](Cc1c[nH]c2ccccc12)NC(=O)[C@@H](CC=C)CC(=O)N(CCO)Cc1ccccc1", "Potency": "20.6 µM (active)"}
{"smiles": "COc1cccc(N(CC(=O)NC2CCCCCC2)S(=O)(=O)c2ccccc2)c1", "Potency": "inactive"}
{"smiles": "CCOc1ccc(CCNC(=O)COC(=O)c2ccc(F)c(S(=O)(=O)N3CCOCC3)c2)cc1OCC", "Potency": "inactive"}
{"smiles": "Cc1nnc(N/N=C/c2ccccn2)[nH]c1=O", "Potency": "0.92 µM (active)"}
{"smiles": "O=C1COc2ccc(C(=O)CSc3ccc(Br)cc3)cc2N1", "Potency": "inactive"}
{"smiles": "Cc1ccc(NC(=O)c2ccc(S(=O)(=O)NCC3CCCO3)cc2)cc1C", "note": "(stereo unspecified)", "Potency": "inactive"}
{"smiles": "CC(C)N(C(=O)[C@H]1C[C@H](CC(=O)NCCC2=CCCCC2)C(=O)N2CCc3c([nH]c4cc(CCC(=O)N(C)C)ccc34)[C@]12C)C(C)C", "Potency": "inactive"}
{"smiles": "Cc1cc(C)n2nc(C(=O)N3CCN(Cc4ccc5c(c4)OCO5)CC3)nc2n1", "Potency": "inactive"}
{"smiles": "CCOc1ccccc1OCC(=O)Nc1ccccc1C(=O)NC1CC1", "Potency": "inactive"}
{"smiles": "COc1ccc(-n2nc(C(=O)NCC(=O)Nc3cccc(C)n3)c3ccccc3c2=O)cc1", "Potency": "18.4 µM (active)"}
{"smiles": "CCOc1cccc(NC(=O)CC#N)c1", "Potency": "inactive"}
{"smiles": "Cc1ccc(Br)c(NS(=O)(=O)c2cccc(C(=O)N3CCNC(=O)C3)c2)c1", "Potency": "inactive"}
{"smiles": "Cc1ccc(NS(=O)(=O)c2ccc3c(c2)n(C)c(=O)c(=O)n3C)c(C)c1", "Potency": "inactive"}
{"smiles": "Cc1cc(F)ccc1NC(=S)NCCc1ccccc1", "Potency": "inactive"}
{"smiles": "COc1ccc(C2(C)ON(c3ccccc3C(F)(F)F)C2=O)cc1", "note": "(stereo unspecified)", "Potency": "inactive"}
{"smiles": "Cc1ccc(CSCC(=O)N(C)CC(=O)Nc2ccc(C)cc2)cc1", "Potency": "inactive"}
{"smiles": "Cc1onc(-c2ccc(Cl)cc2)c1-c1ccnn1S(=O)(=O)c1ccc(Cl)cc1", "Potency": "14.6 µM (active)"}
{"smiles": "COc1ccc(C(=O)Nc2ccc(S(=O)(=O)Nc3onc(C)c3C)cc2)cc1OC", "Potency": "inactive"}
{"smiles": "COC(=O)c1cc(NC(=O)c2cc(C(C)(C)C)nn2Cc2cccc(C)c2)ccc1N1CCOCC1", "Potency": "16.4 µM (active)"}
{"smiles": "O=C(O)c1ccccc1C(=O)Nc1nc(-c2ccccc2)cs1", "Potency": "inactive"}
{"smiles": "Cc1ccc(S(=O)(=O)NCCC(=O)OCC(=O)N(C)c2ccccc2)cc1", "Potency": "inactive"}
{"smiles": "O=C(NCCc1ccccn1)c1cccnc1Oc1ccc(Cl)cc1", "Potency": "inactive"}
{"smiles": "O=C(O)CCCn1c(=O)c2cccn2c2ccc(F)cc21", "Potency": "inactive"}
{"smiles": "COc1ccc2nc(Nc3nc(-c4cc5ccccc5oc4=O)cs3)sc2c1", "Potency": "3.66 µM (active)"}
{"smiles": "O=C(COC(=O)c1ccncc1)Nc1ccc2c(c1)OCO2", "Potency": "inactive"}
{"smiles": "CCN(C(=O)COC(=O)/C=C/c1nc2ccccc2s1)C1CCS(=O)(=O)C1", "note": "(stereo unspecified)", "Potency": "9.2 µM (active)"}
{"smiles": "CC1(c2ccccc2)NC(=O)N(CC(=O)N2CC(=O)Nc3ccccc32)C1=O", "note": "(stereo unspecified)", "Potency": "inactive"}
{"smiles": "Cc1ccc(NC(=O)CCCNC(=O)c2ccc(Cl)cc2)cc1S(=O)(=O)N1CCOCC1", "Potency": "inactive"}
{"smiles": "O=C(c1cccs1)N1CCN(Cc2ccc3c(c2)OCO3)CC1", "Potency": "inactive"}
{"smiles": "Brc1ccc(CN2CC[C@H]3C=CCc4cccc(c43)C2)cc1", "Potency": "inactive"}
{"smiles": "O=C(COC(=O)c1ccco1)Nc1ccc(Cl)cn1", "Potency": "inactive"}
{"smiles": "CN(C)CCNC(=O)Cc1ccc([N+](=O)[O-])cc1", "Potency": "inactive"}
{"smiles": "CCC(=O)c1cc(F)ccc1OCC(=O)Nc1ccc2c(c1)OCCO2", "Potency": "inactive"}
{"smiles": "FC(F)(F)c1ccc2c3n(nc2c1)CCN=C3c1ccc(Cl)cc1", "Potency": "inactive"}
{"smiles": "O=c1ccc2cc(S(=O)(=O)Nc3ccccc3F)ccc2o1", "Potency": "inactive"}
{"smiles": "CCOC(=O)N1CCN(CC(=O)Nc2cc(C)nn2-c2nc3ccccc3s2)CC1", "Potency": "10.3 µM (active)"}
{"smiles": "Cc1ccc2nnn(Cc3cccc(C(C)(C)C)c3O)c2c1", "Potency": "inactive"}
{"smiles": "COc1ccc(S(=O)(=O)Nc2ccc3oc(C)c(C(C)=O)c3c2)cc1", "Potency": "2.59 µM (active)"}
{"smiles": "Cc1nc2sc(C(=O)c3ccccc3)c(N)c2c2c1CCCC2", "Potency": "inactive"}
{"smiles": "CCN(C(=O)COC(=O)c1c(NC(C)=O)sc(C)c1C)C1CCS(=O)(=O)C1", "note": "(stereo unspecified)", "Potency": "inactive"}
{"smiles": "Cc1ccc(NC(=O)c2ccccn2)cc1S(=O)(=O)N1CCOCC1", "Potency": "inactive"}
{"smiles": "Cc1ccc(NC(=O)c2cccc(S(=O)(=O)N3CCCc4ccccc43)c2)nc1", "Potency": "18.3 µM (active)"}
{"smiles": "C=CC[C@@H](CC(=O)N[C@H](CO)Cc1ccccc1)C(=O)N[C@@H](COC(=O)[C@@H](CC=C)Cc1ccc(F)cc1)Cc1c[nH]c2ccccc12", "Potency": "inactive"}
{"smiles": "CNC(=O)c1sc(Nc2ccc(OCc3ccccc3)cc2)nc1C", "Potency": "8.2 µM (active)"}
{"smiles": "COc1cccc(NC(=O)CN(C)C(=O)Cc2ccc(Cl)cc2Cl)c1", "Potency": "inactive"}
{"smiles": "C/C=C/c1ccc(OCC(=O)OCC(=O)Nc2c(C)nn(-c3ccccc3)c2C)c(OC)c1", "Potency": "inactive"}
{"smiles": "CN[C@H](C(=O)NC[C@H]1O[C@@H](n2cnc3c(N)ncnc32)[C@H](O)[C@@H]1O)[C@@H](C)OCc1ccccc1", "Potency": "inactive"}
{"smiles": "CCCNC(=O)CCc1c(C)nc2c(c(C)nn2-c2ccc(C)cc2)c1C", "Potency": "inactive"}
{"smiles": "Cc1ccccc1NC(=O)CSC1=NCCN1", "Potency": "inactive"}
{"smiles": "CCOc1ccc(N(CC)S(=O)(=O)c2cccc3nsnc23)cc1", "Potency": "inactive"}
{"smiles": "COc1ccc(S(=O)(=O)N(C)C[C@H]2Oc3c(NC(=O)Nc4ccc5c(c4)OCO5)cccc3C(=O)N([C@H](C)CO)C[C@@H]2C)cc1", "Potency": "11.6 µM (active)"}
{"smiles": "COc1cccc(NC(=O)CN2CCN(CC(=O)Nc3ccccc3Cl)CC2)c1", "Potency": "inactive"}
{"smiles": "Cc1cccc(NS(=O)(=O)c2ccc(C)c(C(=O)NCc3cccnc3)c2)c1", "Potency": "inactive"}
{"smiles": "O=C(Nc1ccc2nc3n(c(=O)c2c1)CCCCC3)c1ccccc1Cl", "Potency": "inactive"}
{"smiles": "Fc1ccc(/C=N/n2c(COc3ccccc3)n[nH]c2=S)cc1", "Potency": "inactive"}
{"smiles": "O=C1COc2ccc(C(=O)COC(=O)c3cccnc3Cl)cc2N1", "Potency": "inactive"}
{"smiles": "COc1ccc(C)cc1NC(=O)CN(C)S(=O)(=O)c1ccc2c(c1)n(C)c(=O)c(=O)n2C", "Potency": "inactive"}
{"smiles": "O=C(COc1ccc(Br)cc1F)NCC1(N2CCCCC2)CCCCC1", "Potency": "inactive"}
{"smiles": "CCN(CC)CCN1C(=O)C2C(C(=O)Nc3ccc(Br)cc3)C3C=CC2(O3)C1C(=O)NC1CCCCC1", "note": "(stereo unspecified)", "Potency": "inactive"}
{"smiles": "O=S1(=O)CCOC[C@H](CC2CCCCC2)N1Cc1ccc(F)cc1", "Potency": "inactive"}
{"smiles": "CC(=O)NCCC(=O)Nc1cc(S(=O)(=O)N2CCCCC2)ccc1Oc1cccc(C)c1", "Potency": "inactive"}
{"smiles": "COc1ccc(-c2noc(C(C)NS(=O)(=O)c3ccc(NC(C)=O)cc3)n2)cc1", "note": "(stereo unspecified)", "Potency": "inactive"}
{"smiles": "COc1cc(C(O)c2nc3ccccc3n2C)cc(OC)c1OC", "note": "(stereo unspecified)", "Potency": "inactive"}
